Results filed as inconclusive are left out. Active and inactive are the calls of the source. How the source made its calls, unless noted: active means hit-call score of the fitted dose curve at least 0.9, where 1 is the maximum; inconclusive means response in the unintended direction; inactive means score below 0.9.

One may read the AC50 as the concentration giving half of the maximal activity seen.

For assay [1], the target named is human RAR-related Orphan Receptor gamma (RORg), RORC (gene 6097) (UniProt P51449). In words: ATG_RORg_TRANS: Attagene TRANS-FACTORIAL HepG2 Assay for human RAR-related Orphan Receptor gamma (RORg) (AID 2283011). Summed up:
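Readout: reporter transcript induction (RT-PCR, fluorescent primer extension, capillary electrophoresis) after 24 h compound exposure of transiently transfected HepG2 cells carrying a RORg-Gal4 chimera and GAL4-UAS reporters; DMSO served as baseline, with increasing signal fitted.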

In assay [2] the target is Retinoic acid receptor RXR-alpha (Homo sapiens) (UniProt P19793). In words: ATG_RXRa_TRANS: Attagene TRANS-FACTORIAL HepG2 Assay for human Retinoid X Receptor alpha (RXRa) (AID 2283012). The gist of the method:
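TRANS format reporting activity of exogenous RXRa-Gal4 chimera in transiently transfected HepG2, 24 h exposure. Reporter transcripts quantified by RT-PCR with capillary electrophoresis, with gain of signal scored relative to DMSO.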

Assay [3] concerns the target human Retinoid X Receptor beta (RXRb), RXRB (gene 6257) (UniProt P28702). In words: ATG_RXRb_TRANS: Attagene TRANS-FACTORIAL HepG2 Assay for human Retinoid X Receptor beta (RXRb) (AID 2283013). The gist of the method:
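Readout is reporter transcript induction after 24 h dosing. It is measured by RT-PCR of total RNA followed by fluorescent capillary electrophoresis. HepG2 liver cells carry transfected multiple reporter units driven by an exogenous RXRb-Gal4 fusion; activity is relative to DMSO.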

Read-out in assay [4]: Interleukin-1 alpha (IL1a), IL1A (gene 3552)
Briefly: BSK_BE3C_IL1a: BioMAP Diversity Plus: BE3C Assay for Interleukin-1 alpha (IL1a) Biomarker Activity (AID 2283016; active means hit-call score of the fitted dose curve at least 0.9, where 1 is the maximum; inactive means score below 0.9). Particulars: primary human bronchial epithelial cells; actives raise or lower the signal. Summed up: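 IL-1a measured by ELISA after 24 h treatment of human primary bronchial epithelial cells, with gain or loss of signal fitted versus DMSO. Parallel cultures stained with SRB gauge overt cytotoxicity.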

Read-out in assay [5]: Monocyte Chemoattractant Protein-1 (MCP1), CCL2 (gene 6347)
Briefly: BSK_3C_MCP1: BioMAP Diversity Plus: 3C Assay for Monocyte Chemoattractant Protein-1 (MCP1) Biomarker Activity (AID 2283017; active means hit-call score of the fitted dose curve at least 0.9, where 1 is the maximum; inactive means score below 0.9). To be noted: primary human endothelial cells (HUVEC); actives raise or lower the signal. Summed up: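 Primary human umbilical vein endothelial cells (3C system) were exposed to test chemical for 24 h, after which MCP-1 was quantified by ELISA. Activity was fitted bidirectionally against DMSO as negative control and baseline.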

Read-out in assay [6]: Monocyte Chemoattractant Protein-1 (MCP1), CCL2 (gene 6347)
In words: BSK_4H_MCP1: BioMAP Diversity Plus: 4H Assay for Monocyte Chemoattractant Protein-1 (MCP1) Biomarker Activity (AID 2283018; active means hit-call score of the fitted dose curve at least 0.9, where 1 is the maximum; inactive means score below 0.9). To be noted: primary human endothelial cells (HUVEC); actives raise or lower the signal. The gist of the method:
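ELISA of MCP-1 (CCL2) 24 h after chemical dosing of HUVEC in the BioMAP 4H system. Gain or loss versus DMSO fitted; parallel SRB staining (560 nm) tracked overt cytotoxicity.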

Read-out in assay [7]: Human Leukocyte Antigen - DR isotype (HLADR), HLA-DRA (gene 3122)
In words: BSK_3C_HLADR: BioMAP Diversity Plus: 3C Assay for Human Leukocyte Antigen - DR isotype (HLADR) Biomarker Activity (AID 2283019; active means hit-call score of the fitted dose curve at least 0.9, where 1 is the maximum; inactive means score below 0.9). To be noted: primary human endothelial cells (HUVEC); actives raise or lower the signal. The gist of the method: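 Primary human umbilical vein endothelial cells (3C system) were dosed with compound and cell-surface HLA-DR was quantified by ELISA at 24 h. Activity was fitted bidirectionally against DMSO as negative control and baseline.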

Read-out in assay [8]: Interleukin-8 (IL8), CXCL8 (gene 3576)
In words: BSK_3C_IL8: BioMAP Diversity Plus: 3C Assay for Interleukin-8 (IL8) Biomarker Activity (AID 2283020; active means hit-call score of the fitted dose curve at least 0.9, where 1 is the maximum; inactive means score below 0.9). Particulars: primary human endothelial cells (HUVEC); actives raise or lower the signal. The gist of the method:
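IL-8 was measured by ELISA in HUVEC cultures 24 h after chemical dosing, with gain or loss of signal fitted relative to DMSO. Parallel SRB total-protein staining tracked overt cytotoxicity.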

Read-out in assay [9]: Monokine induced gamma interferon (MIG), CXCL9 (gene 4283)
Briefly: BSK_3C_MIG: BioMAP Diversity Plus: 3C Assay for Monokine induced gamma interferon (MIG) Biomarker Activity (AID 2283021; active means hit-call score of the fitted dose curve at least 0.9, where 1 is the maximum; inactive means score below 0.9). To be noted: primary human endothelial cells (HUVEC); actives raise or lower the signal. The gist of the method: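 ELISA measurement of MIG in human umbilical vein endothelial cells 24 h after treatment. Cytotoxicity tracked by SRB staining in parallel cultures; gain or loss of signal fitted relative to DMSO.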

Assay [10] has as its target human Vitamin D Receptor (VDR), VDR (gene 7421) (UniProt P11473). In words: ATG_VDR_TRANS: Attagene TRANS-FACTORIAL HepG2 Assay for human Vitamin D Receptor (VDR) (AID 2283022). The gist of the method:
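HepG2 cells were transiently transfected with multiple GAL4-UAS reporter units, so signal reflects exogenous chimeric receptor-Gal4 activity. After 24 h compound exposure, reporter mRNA was measured by RT-PCR, fluorescent labelling and capillary electrophoresis, fitted for gain of signal versus DMSO.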

Assay [11] in a line: BSK_3C_SRB: Viability Assessment in the BioMAP Diversity Plus: 3C Assay (AID 2283023; active means hit-call score of the fitted dose curve at least 0.9, where 1 is the maximum; inactive means score below 0.9;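 further: fitted both ways against DMSO so a hit may be signal rise or drop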). Particulars: primary human endothelial cells (HUVEC). The gist of the method: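 Primary human umbilical vein endothelial cells in the 3C system were read 24 h after compound dosing. Total protein was stained with 0.1% sulforhodamine B after 10% TCA fixation and read at 560 nm, with bidirectional fitting against DMSO as baseline.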

Read-out in assay [12]: Matrix Metallopeptidase 1 (MMP1), MMP1 (gene 4312)
In words: BSK_BE3C_MMP1: BioMAP Diversity Plus: BE3C Assay for Matrix Metallopeptidase 1 (MMP1) Biomarker Activity (AID 2283024; active means hit-call score of the fitted dose curve at least 0.9, where 1 is the maximum; inactive means score below 0.9). Particulars: primary human bronchial epithelial cells; actives raise or lower the signal. The gist of the method:
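ELISA measurement of MMP-1 after 24 h compound exposure of primary human bronchial epithelial cells. Changes in either direction fitted relative to DMSO; parallel SRB staining checked overt cytotoxicity.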

Assay [13] is described as follows: BSK_3C_Vis: BioMAP Diversity Plus: 3C Assay for Morphology Visualization (AID 2283025; active means hit-call score of the fitted dose curve at least 0.9, where 1 is the maximum; inactive means score below 0.9;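 further: fitted both ways so gain or loss versus DMSO counts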). To be noted: primary human endothelial cells (HUVEC). Summed up: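 Light-microscopy visualization of HUVEC cultures at 24 h post-treatment, with DMSO as baseline for bidirectional fitting.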
Read-out in assay [14]: Pselectin, SELP (gene 6403)
In words: BSK_4H_Pselectin: BioMAP Diversity Plus: 4H Assay for Pselectin Biomarker Activity (AID 2283026; active means hit-call score of the fitted dose curve at least 0.9, where 1 is the maximum; inactive means score below 0.9). To be noted: primary human endothelial cells (HUVEC); actives raise or lower the signal. Summed up:
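ELISA of surface P-selectin on HUVEC, 24 h after dosing, with parallel SRB staining (0.1% after 10% TCA fixation, 560 nm) for overt cytotoxicity. Activity fitted in both directions relative to DMSO.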

Assay [15] in a line: BSK_4H_SRB: Viability Assessment in the BioMAP Diversity Plus: 4H Assay (AID 2283027; active means hit-call score of the fitted dose curve at least 0.9, where 1 is the maximum; inactive means score below 0.9;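 further: cells exposed to compound for 24 h before staining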). Particulars: primary human endothelial cells (HUVEC). Summed up:
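HUVEC, 24 h post-dose; 10% TCA fix, 0.1% SRB stain, A560 nm. Total protein = overt cytotoxicity, parallel to biomarker read. Bidirectional fit vs DMSO baseline.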

The nature of assay [16]: BSK_BE3C_SRB: Viability Assessment in the BioMAP Diversity Plus: BE3C Assay (AID 2283028; active means hit-call score of the fitted dose curve at least 0.9, where 1 is the maximum; inactive means score below 0.9). To be noted: primary human bronchial epithelial cells. Summed up:
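Human primary bronchial epithelial cells were exposed to test chemicals for 24 h. Total protein in parallel cultures was then measured by staining with 0.1% sulforhodamine B after 10% TCA fixation, with absorbance read at 560 nm. Activity was fitted bidirectionally against DMSO.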

Read-out in assay [17]: Thrombomodulin, THBD (gene 7056)
Briefly: BSK_3C_Thrombomodulin: BioMAP Diversity Plus: 3C Assay for Thrombomodulin Biomarker Activity (AID 2283029; active means hit-call score of the fitted dose curve at least 0.9, where 1 is the maximum; inactive means score below 0.9). To be noted: primary human endothelial cells (HUVEC); actives raise or lower the signal. Summed up: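 ELISA measurement of thrombomodulin on HUVEC surface 24 h after chemical dosing; activity fitted in both directions relative to DMSO vehicle.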

Assay [18] concerns the target human Thyroid Receptor alpha (THRa1), THRA (gene 7067) (UniProt P10827). Briefly: ATG_THRa1_TRANS: Attagene TRANS-FACTORIAL HepG2 Assay for human Thyroid Receptor alpha (THRa1) (AID 2283014). The gist of the method: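 HepG2 cells transiently transfected with multiplexed GAL4-UAS reporter units for exogenous chimeric THRa1-Gal4; reporter mRNA measured 24 h after dosing by RT-PCR, 6-FAM labelling, HpaI digestion and capillary electrophoresis. Gain-of-signal fitted versus DMSO baseline.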

human Thyroid Receptor alpha (THRa1), THRA (gene 7067), sequence (P10827 whole entry, looked up, the tested form may be a part): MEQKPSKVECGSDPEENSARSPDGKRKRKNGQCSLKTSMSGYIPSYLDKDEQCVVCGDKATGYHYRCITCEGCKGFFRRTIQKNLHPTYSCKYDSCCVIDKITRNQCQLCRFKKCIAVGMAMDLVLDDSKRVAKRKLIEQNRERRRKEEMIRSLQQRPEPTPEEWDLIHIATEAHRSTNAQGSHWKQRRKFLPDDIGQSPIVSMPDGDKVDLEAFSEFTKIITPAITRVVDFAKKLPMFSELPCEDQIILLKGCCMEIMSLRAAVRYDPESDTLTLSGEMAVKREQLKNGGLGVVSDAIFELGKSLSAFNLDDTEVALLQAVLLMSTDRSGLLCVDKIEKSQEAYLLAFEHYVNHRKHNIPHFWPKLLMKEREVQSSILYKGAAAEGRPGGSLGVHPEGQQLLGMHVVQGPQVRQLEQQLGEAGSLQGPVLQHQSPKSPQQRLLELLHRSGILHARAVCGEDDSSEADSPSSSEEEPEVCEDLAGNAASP
Retinoic acid receptor RXR-alpha (Homo sapiens), sequence (P19793 whole entry, looked up, the tested form may be a part): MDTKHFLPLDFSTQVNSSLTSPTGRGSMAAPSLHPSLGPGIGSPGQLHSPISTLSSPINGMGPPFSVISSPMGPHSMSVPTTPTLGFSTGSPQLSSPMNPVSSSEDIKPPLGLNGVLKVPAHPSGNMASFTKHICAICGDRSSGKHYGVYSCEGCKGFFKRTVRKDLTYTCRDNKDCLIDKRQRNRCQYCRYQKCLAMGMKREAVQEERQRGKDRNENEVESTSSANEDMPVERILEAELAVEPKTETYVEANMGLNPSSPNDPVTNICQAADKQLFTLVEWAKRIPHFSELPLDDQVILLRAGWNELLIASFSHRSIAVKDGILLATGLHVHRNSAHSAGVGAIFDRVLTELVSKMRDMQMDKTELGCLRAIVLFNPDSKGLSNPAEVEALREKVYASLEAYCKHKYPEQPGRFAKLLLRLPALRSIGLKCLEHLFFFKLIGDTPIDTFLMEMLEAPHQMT
human RAR-related Orphan Receptor gamma (RORg), RORC (gene 6097), sequence (P51449 whole entry, looked up, the tested form may be a part): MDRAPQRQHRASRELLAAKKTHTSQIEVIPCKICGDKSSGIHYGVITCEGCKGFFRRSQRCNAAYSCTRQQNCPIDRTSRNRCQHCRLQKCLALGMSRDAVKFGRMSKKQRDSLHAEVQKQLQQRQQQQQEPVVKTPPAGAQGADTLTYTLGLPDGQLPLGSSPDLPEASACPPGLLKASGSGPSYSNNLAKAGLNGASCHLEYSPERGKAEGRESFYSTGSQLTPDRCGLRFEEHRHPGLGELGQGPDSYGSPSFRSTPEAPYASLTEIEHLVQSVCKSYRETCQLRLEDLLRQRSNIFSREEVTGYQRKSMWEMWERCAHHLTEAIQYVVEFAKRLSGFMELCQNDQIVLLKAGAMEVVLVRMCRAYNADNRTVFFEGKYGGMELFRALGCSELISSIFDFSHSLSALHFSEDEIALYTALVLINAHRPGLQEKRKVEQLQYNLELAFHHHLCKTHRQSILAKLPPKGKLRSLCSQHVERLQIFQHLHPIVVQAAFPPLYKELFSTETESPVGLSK
human Retinoid X Receptor beta (RXRb), RXRB (gene 6257), sequence (P28702 whole entry, looked up, the tested form may be a part): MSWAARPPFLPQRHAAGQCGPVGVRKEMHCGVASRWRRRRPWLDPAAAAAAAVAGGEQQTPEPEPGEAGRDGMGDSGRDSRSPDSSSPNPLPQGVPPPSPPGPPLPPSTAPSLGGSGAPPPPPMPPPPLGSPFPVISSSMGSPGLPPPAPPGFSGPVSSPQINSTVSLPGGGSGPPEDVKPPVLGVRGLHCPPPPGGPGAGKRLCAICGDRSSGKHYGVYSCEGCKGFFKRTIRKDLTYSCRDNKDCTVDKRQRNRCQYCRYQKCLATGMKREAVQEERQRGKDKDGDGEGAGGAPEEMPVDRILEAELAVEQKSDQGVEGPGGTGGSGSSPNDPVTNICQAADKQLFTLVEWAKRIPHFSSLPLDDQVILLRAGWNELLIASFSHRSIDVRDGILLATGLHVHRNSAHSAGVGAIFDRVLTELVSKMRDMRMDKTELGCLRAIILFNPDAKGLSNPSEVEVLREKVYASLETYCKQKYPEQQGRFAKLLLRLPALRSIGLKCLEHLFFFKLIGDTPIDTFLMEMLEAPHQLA
human Vitamin D Receptor (VDR), VDR (gene 7421), sequence (P11473 whole entry, looked up, the tested form may be a part): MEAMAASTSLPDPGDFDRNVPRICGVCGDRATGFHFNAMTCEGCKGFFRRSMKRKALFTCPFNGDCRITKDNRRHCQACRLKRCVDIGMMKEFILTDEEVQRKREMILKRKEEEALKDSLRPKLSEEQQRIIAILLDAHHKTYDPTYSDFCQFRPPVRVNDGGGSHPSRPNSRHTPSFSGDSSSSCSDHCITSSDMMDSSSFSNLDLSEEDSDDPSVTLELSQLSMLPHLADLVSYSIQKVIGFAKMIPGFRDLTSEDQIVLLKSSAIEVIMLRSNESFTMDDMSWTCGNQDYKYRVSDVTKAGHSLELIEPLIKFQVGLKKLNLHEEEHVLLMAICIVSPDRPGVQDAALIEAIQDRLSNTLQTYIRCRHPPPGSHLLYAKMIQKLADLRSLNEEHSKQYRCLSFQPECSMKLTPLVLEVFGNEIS

`Nc1cccc(N)n1`: the compound was called inactive in assay [1], in assay [2], in assay [3], in [4], in [5] and in [6]. Moreover, the outcome in assay [7], in assay [8], in assay [9], in assay [10], in assay [11] and in assay [12] was inactive. Further, the outcome in assay [13], in assay [14], in assay [15], in assay [16] and in [17] was inactive.
Take `CCC(C)C(=O)OCCc1ccccc1` (stereo not given): the call in assay [1], in assay [2], in assay [3] and in assay [18] was inactive.
In the case of `CC(=O)CCC1=C(C)CCCC1(C)C`, the call in [1], in assay [2], in assay [18] and in assay [10] was inactive. For the same compound, the AC50 in [3] was 19.6 µM (active).
In the case of `CC(C)=NNC(N)=S`, the compound was classed as inactive in [1], in assay [2], in assay [3], in [18] and in assay [10].
On to `CC(=O)/C=C/C1C(C)=CCCC1(C)C` (stereo not given), for which the result in assay [1], in assay [2], in [18] and in assay [10] was inactive. Also, the AC50 in assay [3] is 31.3 µM (active).
For the compound `CC1=CP(=O)(c2ccccc2)CC1` (stereo not given), the compound was called inactive in assay [1], in assay [2], in assay [3] and in [18].
Regarding `CCOC(=O)C1=NOC(c2ccccc2)(c2ccccc2)C1`, the call in [1], in assay [2], in assay [5], in [6], in [7] and in assay [9] was inactive. Besides, the outcome in [10], in assay [11], in assay [12], in [13], in [14] and in assay [15] was inactive. Besides, the result in assay [16] and in [17] was inactive. Further, the AC50 was 0.129 µM (active) in assay [4] and 3.97 µM (active) in assay [8].
For the compound `CCc1cccc(C)c1N`, the call in assay [1], in assay [2] and in assay [3] was inactive.
For the compound `O=C1CCCN1C1CCCCC1`, the result in assay [1] and in assay [3] was inactive.
Consider `Cc1cc(C)n(CO)n1`, for which the compound was called inactive in [1], in assay [3] and in assay [10].
Consider `CC(C)CCOCc1ccccc1`, for which the call in [1], in assay [3] and in assay [10] was inactive.
Turning to `COc1nccnc1CC(C)C`, the call in assay [1], in [18] and in assay [10] was inactive.
Turning to `COC(=O)C=Cc1ccccc1`, the result in assay [1], in assay [3] and in assay [18] was inactive.
On to `CC1=NN(c2ccc(S(=O)(=O)O)cc2)C(=O)C1N=Nc1ccccc1` (stereo not given), for which the compound was called inactive in [1], in assay [3], in assay [18] and in assay [10].
For `Fc1ccc(Br)cc1`, the result in [1], in [4], in assay [5], in assay [6], in assay [7] and in assay [8] was inactive. The result in assay [9], in assay [10], in [11], in assay [12], in assay [13] and in assay [14] was inactive. Also, the result in assay [15], in assay [16] and in [17] was inactive. In addition, the AC50 in [3] is 156 µM (active).
With `CCCCCCCCCCCCCC(=O)OC(C)C`, the result in assay [1], in assay [3], in assay [18] and in assay [10] was inactive.
For the compound `C=Cc1cccc(C)c1`, the compound was called inactive in assay [1], in assay [3], in [18] and in assay [10].
For the compound `C[Si](C)(C)N[Si](C)(C)C`, the compound was classed as inactive in [1], in [3], in assay [18] and in assay [10].

(Values after PubChem BioAssay (EPA / NIEHS).)
